Screening data (PubChem BioAssay)
MITF primary – human MITF inhibition, primary screen; O75030; AlphaScreen MITF homodimerization, bead proximity signal; inhibition, % at 2.6 µM; actives 0.91% (n = 650,000); in the data active means inhibition above about 50%;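 further: 0% = vehicle wells with protein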
FBW7 act – activators of human E3 ligase FBW7. Q969H0. AlphaScreen FBW7–phospho-cyclin E peptide binding, activator screen. normalized activity (activation), % at 26.1 µM. actives 0.13% (n = 650,000); in the data active means normalized activity above about 1.9%;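 further: purified mutant Fbw7 with reduced substrate affinity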
GPR151 activ – activates the human receptor GPR151 | PathHunter beta-arrestin GPR151 cells, luminescence | activation, % at 11.2 µM | actives 1% (n = 650,000) | AID 1508602; in the data active means activation above about 4.9%;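 further: 0% = median of compound wells and 100% = cells with positive control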
Target sequence (Q8TDV0 whole entry, looked up): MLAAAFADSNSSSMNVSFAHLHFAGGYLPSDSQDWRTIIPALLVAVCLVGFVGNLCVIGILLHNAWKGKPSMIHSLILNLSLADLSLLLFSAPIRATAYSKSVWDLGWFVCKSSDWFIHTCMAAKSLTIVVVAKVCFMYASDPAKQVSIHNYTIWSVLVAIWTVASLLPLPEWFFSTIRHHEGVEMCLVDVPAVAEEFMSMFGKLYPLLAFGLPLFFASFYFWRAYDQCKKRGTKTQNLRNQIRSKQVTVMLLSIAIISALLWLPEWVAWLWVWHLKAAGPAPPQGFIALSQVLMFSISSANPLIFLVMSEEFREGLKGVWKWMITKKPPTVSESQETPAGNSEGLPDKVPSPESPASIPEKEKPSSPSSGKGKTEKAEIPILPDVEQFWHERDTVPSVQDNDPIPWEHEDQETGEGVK
TEAD-YAP inh – TEAD-YAP interaction inhibition; HEK-TIYL cells, TEAD-Gal4/YAP UAS-luciferase luminescence; inhibition, % at 9.12 µM; actives 1.4% (n = 640,000); AID 1259422; in the data active means inhibition above about 32%;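 further: 0% = median of test compound wells and 100% = reference inhibitor wells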
GPR151 confirm – human GPR151 activation, confirmation screen | shares compounds with GPR151 activ | GPR151 PathHunter beta-arrestin cells, luminescence, 90 min; % of EA-reagent control over plate median | activation, % at 11.2 µM | 6,700 tested, under 10 active;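 active means mean percent activation across replicates above the confirmation screen cutoff of 4.91%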
GPR119 counter – counter-screen for GPR151 activators: effect on human GPR119; actives 0.3% (n = 6,700); activation, % at 11.2 µM; shares compounds with GPR151 activ; GPR119 PathHunter beta-arrestin cells, luminescence, 90 min; 0 = compound-well median, 100 = enzyme-acceptor control;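 active means mean percent activation in the counterscreen above 29.09%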;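 further: counterscreen on off-target GPR119 to flag nonselective hits from the GPR151 activator screen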
* hit, by the source's call; ! = not active in a repeat. Only some compounds are listed: those with a hit (about 3.4% of all), similar ones and a draw of the others.

What do the screens show for `Cc1cc(C)cc(CN2CCc3nnc(C(C)NC(=O)C4CCN(C)CC4)n3CC2)c1` (stereo unspecified)?
MITF primary: -16; FBW7 act: 0; GPR151 activ: 1; TEAD-YAP inh: 0

How did Cc1cc(CN(C)C(=O)CC2(c3cccc(F)c3)CC(=O)N(Cc3cccnc3)C2=O)n[nH]1 (stereo unspecified) do in these assays?
MITF primary: 13; FBW7 act: 0; GPR151 activ: 12*; TEAD-YAP inh: 0; GPR151 confirm: 0; GPR119 counter: 7

What do the screens show for `O=C(O)Cn1cnc2sc3c(c2c1=O)CCC3`?
MITF primary: 30; FBW7 act: -1; GPR151 activ: -1; TEAD-YAP inh: 1

Results for CN(CCn1cccn1)Cc1ccc(C(=O)NC2CCCc3ccccc32)c(=O)[nH]1 (stereo unspecified) ?
MITF primary: -9; FBW7 act: 0; GPR151 activ: 1; TEAD-YAP inh: 0

What do the screens show for `COC(=O)c1sc(NC(=O)c2ccccc2C)nc1C`?
MITF primary: 4; FBW7 act: 0; GPR151 activ: -5; TEAD-YAP inh: -17

Results for CCC(Nc1ccc(Br)cc1)C(=O)N/N=C/c1cc(OC)ccc1O (stereo unspecified) ?
MITF primary: 4; FBW7 act: 0; GPR151 activ: 1; TEAD-YAP inh: 22

Results for O=C(CSc1nnnn1-c1ccccc1)Nc1cc2c(cc1Br)OCCO2 ?
MITF primary: 14; FBW7 act: 1; GPR151 activ: 0; TEAD-YAP inh: 13

How did COc1cccc(Nc2nc(N3CCN(c4cccc(Cl)c4)CC3)nc3c2cnn3C)c1 do in these assays?
MITF primary: 10; FBW7 act: 0; GPR151 activ: 1; TEAD-YAP inh: 1

Results for CN1CCN(Cc2ccon2)CC1CCO (stereo unspecified) ?
MITF primary: 12; FBW7 act: 0; GPR151 activ: 0; TEAD-YAP inh: 0

Results for COc1ccc(CN2C[C@@H]3C[C@@H](c4ccc5nonc5c4)N4CCC[C@@]34C2=O)cc1 ?
MITF primary: 17; FBW7 act: 0; GPR151 activ: 5.4*; TEAD-YAP inh: 0; GPR151 confirm: 0; GPR119 counter: 4

How did COc1ccccc1N1CCN(S(=O)(=O)c2cc(C)sc2C)CC1 do in these assays?
MITF primary: 16; FBW7 act: 0; GPR151 activ: 6.1*; TEAD-YAP inh: 5; GPR151 confirm: 1; GPR119 counter: 1

How did O=C(On1c(-c2ccc(F)cc2)nc2ccccc2c1=O)c1ccc(Cl)cc1 do in these assays?
MITF primary: 3; FBW7 act: 0; GPR151 activ: 5.1*; TEAD-YAP inh: -3; GPR151 confirm: 1; GPR119 counter: 13

How did CCOC(=O)C1(Cc2ccc(Cl)cc2)CCN(CC)CC1 do in these assays?
MITF primary: 11; FBW7 act: 0; GPR151 activ: 0; TEAD-YAP inh: -4

How did NC(=O)COc1ccc(/C=N/NC(=O)c2ccc(CN3CCOCC3)cc2)cc1 do in these assays?
MITF primary: 6; FBW7 act: 0; GPR151 activ: 5.7*; TEAD-YAP inh: 2; GPR151 confirm: 0; GPR119 counter: 6

How did COc1ccc(COC(=O)C2=C(C)NC3=C(C(=O)CC(C)(C)C3)C2c2ccc(O)c(OC)c2)cc1 (stereo unspecified) do in these assays?
MITF primary: 10; FBW7 act: 0; GPR151 activ: 0; TEAD-YAP inh: 4

How did COC(=O)c1cnn2c(Cl)c(Cc3cccc(Cl)c3)c(C)nc12 do in these assays?
MITF primary: 0; FBW7 act: 0; GPR151 activ: 1; TEAD-YAP inh: 15

Results for CCC(O)C1CCN(Cc2nc(-c3ccc(OC)c(OC)c3OC)no2)CC1 (stereo unspecified) ?
MITF primary: -1; FBW7 act: 0; GPR151 activ: 0; TEAD-YAP inh: -10

Results for COc1ccc(COC(=O)C2=C(C)NC3=C(C(=O)CCC3)C2c2ccc(OC)c(O)c2)cc1 (stereo unspecified) ?
MITF primary: 11; FBW7 act: 1; GPR151 activ: 5.0*!; TEAD-YAP inh: 0; GPR151 confirm: 1; GPR119 counter: 3

Results for C=CCn1c(CCNC(=O)C(C)C)nc2ccccc21 ?
MITF primary: 5; FBW7 act: 0; GPR151 activ: 7.0*; TEAD-YAP inh: -1; GPR151 confirm: 0; GPR119 counter: 4

How did CCOc1cccc(CNn2cnnc2)c1OCc1ccccc1 do in these assays?
MITF primary: 3; FBW7 act: 0; GPR151 activ: 5.5*; TEAD-YAP inh: 2; GPR151 confirm: 1; GPR119 counter: 9

How did OC(c1cccnc1)c1ccc2c(c1)CN(Cc1ccc3c(c1)OCO3)CCO2 (stereo unspecified) do in these assays?
MITF primary: 6; FBW7 act: 0; GPR151 activ: 0; TEAD-YAP inh: -11

Results for Cc1c(CCO)sc[n+]1CC(=O)OC1CC(C)CCC1C(C)C (stereo unspecified) ?
MITF primary: -2; FBW7 act: 0; GPR151 activ: 5.4*; TEAD-YAP inh: 1; GPR151 confirm: 1; GPR119 counter: 15

How did CC1CCCC(C)N1c1nnc(NC(=O)Nc2ccc(Cl)cc2)s1 (stereo unspecified) do in these assays?
MITF primary: 2; FBW7 act: 0; GPR151 activ: 1; TEAD-YAP inh: 2

How did COCCCN1C(=O)c2ccc(C(=O)Oc3ccc(C(C)(C)C)cc3)cc2C1=O do in these assays?
MITF primary: 8; FBW7 act: 1; GPR151 activ: 5.2*; TEAD-YAP inh: 3; GPR151 confirm: 1; GPR119 counter: -3

How did CN(C)c1ccc(-c2ccc(OC3CCN(S(C)(=O)=O)CC3)cc2)cn1 do in these assays?
MITF primary: 5; FBW7 act: 0; GPR151 activ: 1; TEAD-YAP inh: 11

What do the screens show for `C=CCOc1ccc(/C=C2\C(=O)NN(c3ccccc3)C2=O)cc1OC`?
MITF primary: 4; FBW7 act: 0; GPR151 activ: 5.3*; TEAD-YAP inh: 1; GPR151 confirm: 0; GPR119 counter: 3

How did O=C(CSCc1ccccc1)N1CCC(Cc2ccccc2)CC1 do in these assays?
MITF primary: 6; FBW7 act: 1; GPR151 activ: 6.0*; TEAD-YAP inh: -43; GPR151 confirm: 0; GPR119 counter: 1

How did Cc1cccc(C2C(=O)c3ccccc3C2=O)c1C do in these assays?
MITF primary: 10; FBW7 act: 0; GPR151 activ: 1; TEAD-YAP inh: -8

How did O=C(NC1(C(F)(F)F)Oc2ccccc2O1)C(F)(F)F do in these assays?
MITF primary: 7; FBW7 act: 0; GPR151 activ: 6.2*; TEAD-YAP inh: -1; GPR151 confirm: 1; GPR119 counter: -10

How did CCOc1ccc(C)cc1S(=O)(=O)Nc1ccc(F)cc1 do in these assays?
MITF primary: -1; FBW7 act: 0; GPR151 activ: -2; TEAD-YAP inh: -9

What do the screens show for `Cc1ccc(C(=O)Nc2cccc(C(F)(F)F)c2)o1`?
MITF primary: 19; FBW7 act: 0; GPR151 activ: 7.1*; TEAD-YAP inh: -5; GPR151 confirm: 1; GPR119 counter: 11
